This passage reports parasite growth, lower = inhibition results from PubChem BioAssay AID743365 (National Center for Advancing Translational Sciences (NCATS), 2014).

The assay is described as follows: qHTS profiling of inhibitors of Plasmodium falciparum (DD2) proliferation (acoustic dispense). The conditions noted are these: P. falciparum Dd2 in erythrocytes, SYBR Green DNA, 72 h; at 49.8 µM (top of the series) unless noted. (In general: qHTS replaces the single test concentration by a dilution series.)
Consider `COc1ccc(-c2nc(N3CCOCC3)c3sc(CN(C)c4ncc(C(=O)NO)cn4)cc3n2)cn1`, for which the parasite growth, lower = inhibition was 0.651%.
To `CCCCN(CCCC)CCC(O)c1cc2c(Cl)cc(Cl)cc2c2cc(C(F)(F)F)ccc12` (centres undefined) belongs -0.281% [at 23.2 µM].
In the case of `Cn1cnc(=N)c2[nH]cnc21` it was 0.26%.
Turning to `C[C@H](Cn1cnc2c(N)ncnc21)OCP(=O)(O)O`, the parasite growth, lower = inhibition was determined as 98%.
In the case of `CCOC(=O)[C@H](CCc1ccccc1)N[C@H]1CS[C@H](c2cccs2)CN(CC(=O)O)C1=O`, the parasite growth, lower = inhibition was found to be 61.3%.
In the case of `CO[C@H]1O[C@@H]2O[C@@]3(C)CC[C@@H]4[C@@H](C)CC[C@@H]([C@H]1C)[C@@]24OO3` it was -0.475%; in that of `COC(=O)c1ccc2c(C(=Nc3ccc(N(C)C(=O)CN4CCN(C)CC4)cc3)c3ccccc3)c(O)[nH]c2c1`, 14.8%; in that of `C=C[C@@H]1CN2CCC1C[C@@H]2C(O)c1ccnc2ccc(OC)cc12` (some centres undefined), 1.83%.
As to `O=C(Nc1ccc([N+](=O)[O-])cc1Cl)c1cc(Cl)ccc1O`, the parasite growth, lower = inhibition worked out at 87.9%.
To `CCNC(=O)c1noc(-c2cc(C(C)C)c(O)cc2O)c1-c1ccc(CN2CCOCC2)cc1` belongs 112%; to `CCN(CC)Cc1cc(Nc2ccnc3cc(Cl)ccc23)ccc1O`, 0.736% [at 23.2 µM].
Turning to `COc1ccc(-c2ccc3ncc4c(c3c2)n(-c2ccc(N3CCNCC3)c(C(F)(F)F)c2)c(=O)n4C)cn1`, the parasite growth, lower = inhibition amounted to 2.81%.
On to `C1CCC(C(CC2CCCCN2)C2CCCCC2)CC1` (centres undefined), for which the parasite growth, lower = inhibition came to 0.0319%.
To `CN(C)c1ccc(C(=C2C=CC(=[N+](C)C)C=C2)c2ccc(N(C)C)cc2)cc1` belongs 96.3%.
To `COc1cc(NCc2ccc3nc(N)nc(N)c3c2C)cc(OC)c1OC` belongs -1.45%; to `CC(C)C[C@H](NC(=O)[C@H](CCc1ccccc1)NC(=O)CN1CCOCC1)C(=O)N[C@@H](Cc1ccccc1)C(=O)N[C@@H](CC(C)C)C(=O)[C@@]1(C)CO1`, 0.838%; to `C[C@@H]1CCC2[C@@H](C)[C@@H](O)O[C@@H]3O[C@@]4(C)CC[C@@H]1[C@@]23OO4` (some centres undefined), -0.395%.
To `C=C[C@@H]1CN2CC[C@@H]1C[C@H]2[C@H](O)c1ccnc2ccc(OC)cc12` belongs 0.438%; to `CO[C@H]1C=CC=C(C)C(=O)NC2=CC(=O)C(NCCN(C)C)=C(C[C@@H](C)C[C@H](OC)[C@@H](O)[C@@H](C)C=C(C)[C@@H]1OC(N)=O)C2=O`, -1.01%.
On to `C#Cc1cccc(Nc2ncnc3cc(OC)c(OCCCCCCC(=O)NO)cc23)c1`, for which the parasite growth, lower = inhibition was -0.648%.
Consider `C=CCNc1c(O)cc2c(O)c1C[C@@H](C)C[C@H](OC)[C@@H](O)[C@@H](C)C=C(C)[C@H](OC(N)=O)[C@@H](OC)C=CC=C(C)C(=O)N2`, for which the parasite growth, lower = inhibition was -0.701%.
To `Cn1c(=O)c(-c2c(Cl)cccc2Cl)cc2cnc(Nc3cccc(C(=O)O)c3)nc21` belongs -0.0499%; to `O=C1NC(=O)C(=Cc2ccc3nccc(-c4ccncc4)c3c2)S1`, 0.455%.
In the case of `CC(C)N=C(N)N=C(N)Nc1ccc(Cl)cc1` it was -0.338%; in that of `CC(C)n1nc(-c2ccc3oc(N)nc3c2)c2c(N)ncnc21`, -0.0305%; in that of `O=C(Nc1cn[nH]c1-c1nc2ccc(CN3CCOCC3)cc2[nH]1)NC1CC1`, 0.452%.
For `Nc1ccc(-c2ccc3ncc4ccc(=O)n(-c5cccc(C(F)(F)F)c5)c4c3c2)cn1`, the parasite growth, lower = inhibition was -0.538%.
For `Clc1ccc2c(N3CCN(CCCN4CCN(c5ccnc6cc(Cl)ccc56)CC4)CC3)ccnc2c1`, the parasite growth, lower = inhibition was -0.434% [at 23.2 µM].
In the case of `CC[C@H]1OC(=O)[C@H](C)[C@@H](O[C@H]2C[C@@](C)(OC)[C@@H](O)[C@H](C)O2)[C@H](C)[C@@H](O[C@@H]2O[C@H](C)C[C@H](N(C)C)[C@@H]2O)[C@](C)(O)C[C@@H](C)CN(C)[C@H](C)[C@@H](O)[C@]1(C)O` it was 9.84%; in that of `C[C@H]1c2cccc(O)c2C(O)=C2C(=O)[C@]3(O)C(O)=C(C(N)=O)C(=O)[C@@H](N(C)C)[C@@H]3[C@@H](O)[C@@H]21`, 1.85%.
To `CC(=NNC(=S)N1CCC1)c1ccccn1` belongs -0.523%; to `CC[C@@]1(O)C[C@H](O[C@H]2C[C@H](N(C)C)[C@H](O[C@H]3C[C@H](O)[C@H](O[C@H]4CCC(=O)[C@H](C)O4)[C@H](C)O3)[C@H](C)O2)c2c(cc3c(c2O)C(=O)c2c(O)cccc2C3=O)[C@@H]1C(=O)OC`, -1.21%.
In the case of `CCS(=O)(=O)Nc1ccc2[nH]c(O)c(C(=Nc3ccc(CN4CCCCC4)cc3)c3ccccc3)c2c1` it was -0.594%; in that of `NC1CCC(Nc2nc(Nc3ccc(C(=O)N4CCCCC4)cc3)c3ncn(-c4cccc(F)c4)c3n2)CC1` (centres undefined), -0.359%.
